Laboratory results as given in PubChem BioAssay (NCATS).
Records with an inconclusive call do not appear. Entries that show only a call come without a potency. Calls of active or inactive are those of the source. Calls follow the shape of the dose curve; as a rule, active = well fitted inhibition curve with a large enough effect; inconclusive = small, poorly fitted or top-dose-only effect; inactive = flat fitted curve, though single readings scatter.

Assay: qHTS of Trypanosoma Brucei Inhibitors: LOPAC Validation (AID 624147)
Conditions: purified enzyme assay, luminescence, 45 min; series mostly up to 57.5 µM
Description: Members of the Trypanosomatidae family of parasitic protozoans cause a spectrum of diseases throughout the tropical and subtropical world. Sleeping sickness, caused by two subspecies of Trypanosoma brucei, is endemic to areas of sub-Saharan Africa, while Chagas' disease, a manifestation of Trypanosoma cruzi infection, is prevalent throughout Central and South America. In addition, many species of Leishmania are responsible for a range of cutaneous and visceral diseases, causing ulcers, destructive lesions and kalaazar, a lethal infection of the viscera. These diseases cause severe public health and economic burdens on populations that are often already caught in a tragic cycle of poverty, poor nutrition and disease. Collectively, parasites of the trypanosomatid family infect 30 million people worldwide (~500 million live in endemic areas), and account for ~130K deaths annually. Existing treatments have developed little in the past 50 years, and suffer from toxicity, poor efficacy and resistance; the goal of this project is to develop lead drugs that will be suitable for entry into pre-clinical trials.
Glycolysis in axenically cultured T. cruzi, representing the intracellular pathogenic stage, is also essential for these parasites. {Engel, 1987} This project aims to discover and optimize selective inhibitors of the glycolytic enzyme pyruvate kinase (PYK) from Trypanosoma brucei, the parasite that causes sleeping sickness. […] Trypanosomatid PYKs show significant differences from their human counterparts including only 47-50% sequence identity and different allosteric and activation properties.{Callens, 1992} To this end, a qHTS was done against the MLSMR to discover inhibitors.
NIH Molecular Libraries Probe Production Network [MLPCN]
NIH Chemical Genomics Center [NCGC]
PI Name: Malcolm Walkinshaw, University of Edinburgh
2 uL of TbPYK/substrate buffer (columns 1-3, 5-48) are dispensed into Greiner white solid bottom 1536-well assay plates; column 4 receives only TEA buffer as 0x TbPYK controls. Compounds are then transferred via Kalypsys pin tool equipped with 1536-pin array (10 nL slotted pins, V&P Scientific, San Diego, CA). Following addition of compound, 2 uL of ADP (130 uM final concentration, all columns) is added to initiate the reaction. The plates are then incubated at room temperature for 45 minutes. Kinase-Glo Plus reagent is added (3 uL) and plates incubated for 10 minutes, before being transferred to a ViewLux high-throughput CCD imager (PerkinElmer) wherein single end-point measurements of luminescence are acquired using a clear filter. All reagents are diluted in an assay buffer consisting of 50 mM TEA (pH 7.2), 100 mM KCl, 10 mM MgCl2, 0.05% BSA and 0.01% Tween-20.
All screening operations will be performed on a fully integrated robotic system (Kalypsys, San Diego, CA) containing one RX-130 and two RX-90 anthropomorphic robotic arms (Staeubli, Duncan, SC). Library plates will be screened starting from the lowest and proceeding to the highest concentration. Vehicle-only plates, with DMSO being pin-transferred to columns 5-48, will be inserted uniformly at the beginning and the end of each library in order to monitor and record any shifts in the background, which can be affected by reagent dispensers or loss in enzyme activity over time. Screening data will be corrected, normalized, and concentration-effect relationships will be derived by using publicly-available curve fitting algorithms developed in-house (http://ncgc.nih.gov/pub/openhts).

| SMILES | Potency |
| --- | --- |
| N[C@@H](Cc1ccc(O)c(I)c1)C(=O)O | inactive |
| CNCCc1cnc(CCC(c2ccccc2)c2ccccc2)[nH]1 | inactive |
| C=CC[C@H](N)C(=O)O | inactive |
| NC1(C(=O)O)CCCCC1 | inactive |
| CCN(CC)CCOC(=O)c1cc(Cl)c(N)cc1OC | inactive |
| CSC(=N)N | inactive |
| COc1ccccc1N1CCN(CCCNc2c(C)c(=O)n(C)c(=O)n2C)CC1 | inactive |
| OC1(c2ccc(Cl)cc2)CCN(Cc2c[nH]c3ccccc23)CC1 | inactive |
| CNC(=O)c1cc2c(cn1)[nH]c1ccccc12 | inactive |
| NCCS(=O)O | inactive |
| Nc1ncnc2c1ncn2C1CCCO1 (stereo not given) | inactive |
| CCN(CC)CCCCCCCCOC(=O)c1cc(OC)c(OC)c(OC)c1 | inactive |
| CCCCOC(=O)NS(=O)(=O)c1sc(CC(C)C)cc1-c1ccc(Cn2c(CC)nc3c(C)cc(C)nc32)cc1 | inactive |
| Nc1ccc(-c2ccc3ccccc3n2)cc1 | inactive |
| C=CC1(C)CC(=O)C2(O)C(C)(O1)C(OC(C)=O)C(O)C1C(C)(C)CCC(O)C12C (stereo not given) | inactive |
| NC(N)=N[C@@H](CCC(=O)O)C(=O)O | inactive |
| C=CCn1c(=O)c2c(nc(-c3ccc(S(=O)(=O)O)cc3)n2C)n(C)c1=O | inactive |
| NCCCCN=C(N)N | inactive |
| N[C@@H](CCCC(=O)O)C(=O)O | inactive |
| C=C1C(=O)O[C@@H]2[C@H]3O[C@]3(C)CCC=C(C)CC[C@@H]12 | inactive |

| SMILES | Potency |
| --- | --- |
| CSC(N)=NCCC[C@H](N)C(=O)O | inactive |
| c1ccc(C(NCc2cccnc2)(c2ccccc2)c2ccccc2)cc1 | inactive |
| CN(C)CCC(c1ccc(Br)cc1)c1ccccn1 (stereo not given) | inactive |
| CCCCCC(O)CCCC(=O)O (stereo not given) | inactive |
| O=[N+]([O-])c1cccc2cn[nH]c12 | inactive |
| CCCn1c(=O)c2c(ncn2C)n(CCC)c1=O | inactive |
| CSc1nc(N)c2ncn([C@@H]3O[C@H](COP(=O)(O)OP(=O)(O)O)C(O)[C@H]3O)c2n1 (stereo not given in full) | inactive |
| CC1CNCCN1S(=O)(=O)c1cccc2cnccc12 (stereo not given) | inactive |
| O=c1onc2n1-c1cc(Br)ccc1OC2 | inactive |
| Nc1ncnc2c1c(-c1ccc(Oc3ccccc3)cc1)cn2C1CCCC1 | inactive |
| CN1Cc2sccc2C(c2ccc(O)c(O)c2)C1 (stereo not given) | inactive |
| Cn1ccnc1 | inactive |
| Cc1cccc(C(=O)NCN2CCN(c3ccccc3C#N)CC2)c1 | inactive |
| NC(N)=NC(N)=Nc1cccc(Cl)c1 | inactive |
| Nc1ccc(-c2nc3ccc(-c4nc5ccc(N)cc5[nH]4)cc3[nH]2)cc1 | inactive |
| CN1CCC2(CCN3CCc4c(oc5ccccc45)C3C2)N(C)C1=O (stereo not given) | inactive |
| Clc1nccc2c1ccc1ccccc12 | inactive |
| O=C(O)C1CN(CCCP(=O)(O)O)CCN1 (stereo not given) | inactive |
| O=S(=O)(c1cccc2c(Cl)cccc12)N1CCCNCC1 | inactive |
| NS(=O)(=O)c1cccc2c1c([N+](=O)[O-])cc1nc(O)c(O)nc12 | inactive |
